Here are results for 28 compounds from PubChem BioAssay (NCATS).

Records with an inconclusive call do not appear. Where a call stands in place of a potency, no number is given. Values without a mark were called inactive. The source made the active and inactive calls. The call rests on the fitted dose curve; in most records, active means well fitted inhibition curve with a large enough effect; inconclusive means small, poorly fitted or top-dose-only effect; inactive means flat fitted curve, though single readings scatter. Square brackets hold non-standard residues; d marks the D form. Peptide text beside a SMILES is read from it. Hyp = O=C(O)[CH]1C[CH](O)CN1; Phe(ol) = N[CH](CO)Cc1ccccc1; Iva = CC[C](C)(N)C(=O)O; Aib = CC(C)(N)C(=O)O

The target in the experiment is Aldehyde dehydrogenase, mitochondrial (Homo sapiens) (UniProt P05091). In words: qHTS for Inhibitors of the Aldehyde Dehydrogenase Family (ALDH2) Primary screen (AID 2061308). Further: nearly all actives have a fitted effect of over 55% in size. Particulars: ALDH2 enzyme inhibition qHTS, 1536-well; series mostly up to 56 µM. (In general: qHTS replaces the single test concentration by a dilution series.)
Take `Cc1cc(C(=O)N2Cc3cnn(C)c3Nc3ccccc32)ccc1CNC(=O)N1CCN(Cc2cc(O)cc(O)c2)CC1`: the Potency entry was “inactive”.
Same read-out and setting: the same measure for `CCC1CC2C(C)=CC3CCCCC3C2(C)C2(OC(=O)C(C)(O)OC2=O)O1` (stereo not drawn): “inactive”; for `CC(C)(C)NC(=O)[C@@H]1CN(Cc2cccnc2)CCN1C[C@@H](O)C[C@@H](Cc1ccccc1)C(=O)N[C@H]1c2ccccc2C[C@H]1O`: “inactive”; for `Cc1ccccc1C(=O)Nc1ccc(C(=O)N2CCC[C@@H](O)c3cc(Cl)ccc32)c(C)c1`: “inactive”.
The same measure, in the same setting: the same measure for `COc1ccc2c(c1)C(C(=O)N(Cc1ccc(N(C)C)cc1)c1ccc(C(C)C)cc1)CCC2` (stereo not drawn): “inactive”.
Same read-out and setting: next, `CC1OC(OC2C(O)C(OC3CCC4(C)C(CCC5(C)C4CC=C4C6CC(C)(COC7OC(CO)C(O)C(O)C7O)CC(O)C6(C)CCC45C)C3(C)C)OC(C(=O)O)C2O)C(O)C(O)C1OC1OCC(O)C(O)C1O` (stereo not drawn): “inactive”; `CC1=C2C(=O)C=C(CO)C2C2OC(=O)C(CS(=O)(=O)O)C2C(OC(=O)Cc2ccc(O)cc2)C1` (stereo not drawn): “inactive”; `CCOc1nc2cccc(C(=O)O)c2n1Cc1ccc(-c2ccccc2-c2nn[nH]n2)cc1`: “inactive”.
Consider `CCCCCOC(=O)Nc1nc(=O)n(C2O[C@H](C)[C@@H](O)[C@H]2O)cc1F` (stereo partly drawn), for which the Potency result was “inactive”.
For the compound `COC(=O)C1=COC(OC2OC(CO)C(O)C(O)C2O)C2C(C)C(OC(C)=O)C(OC(=O)c3ccccc3)C12` (stereo not drawn), the Potency result was “inactive”.
Same read-out and setting: the same measure for `CCCCS(=O)(=O)N[C@@H](Cc1ccc(OCCCCC2CCNCC2)cc1)C(=O)O`: “inactive”.
Consider `CCC(C)(NC(=O)C(CCC(N)=O)NC(=O)C1CC(O)CN1C(=O)C(C)(C)NC(=O)C(C)(C)NC(=O)C(CC(C)C)NC(=O)CNC(=O)C(NC(=O)C(C)(C)NC(=O)C(C)(C)NC(=O)C(C)(C)NC(=O)C(Cc1ccccc1)NC(C)=O)C(C)C)C(=O)N1CC(O)CC1C(=O)NC(C)(C)C(=O)NC(CO)Cc1ccccc1` (stereo not drawn) (Ac-F[Aib][Aib][Aib]VGL[Aib][Aib][Hyp]Q[Iva][Hyp][Aib][Phe(ol)]; configuration not given here), for which the activity change, negative = inhibition was -9.83% [at 11.2 µM].
With `CC1C=CC2CCCCC2C1CCC1CC(O)CC(=O)O1` (stereo not drawn), the Potency entry was “inactive”.
With `CC(=O)O[C@@H]1[C@@H](O)[C@H](C)O[C@@H](O[C@H]2[C@@H]3C=CO[C@@H](O[C@@H]4O[C@H](CO)[C@@H](O)[C@H](O)[C@H]4O)[C@@H]3[C@@]3(CO)O[C@@H]23)[C@@H]1OC(=O)/C=C/c1ccccc1`, the Potency entry is “inactive”.
On the same count and under the same terms, the same measure for `Cc1cc(C)c(NC(=O)N(Cc2ccc3c(c2)Cc2ccccc2-3)C2CCCCCC2)c(C)c1`: “inactive”; for `CCN1CCN(Cc2ccc(NC(=O)c3ccc(C)c(Oc4ccnc5[nH]ccc45)c3)cc2C(F)(F)F)CC1`: “inactive”.
Still for that read-out and setting: the same measure for `CC1(C)CCC2(C(=O)OC3OCC(O)C(O)C3O)CCC3(C)C(=CCC4C5(C)CC(O)C(OC6OC(COC7OCC(O)C(O)C7O)C(O)C(O)C6O)C(C)(C)C5CCC43C)C2C1` (stereo not drawn): “inactive”; for `CC1(C)CC[C@@]2(C(=O)O[C@@H]3O[C@H](CO)[C@@H](O)[C@H](O)[C@H]3O)C(C1)C1=CCC3[C@@]4(C)CC[C@@H](O[C@@H]5O[C@H](C(=O)O)[C@@H](O[C@@H]6OC[C@@H](O)[C@H](O)[C@H]6O)[C@H](O[C@@H]6OC[C@](O)(CO)[C@H]6O)[C@H]5O)C(C)(C)C4CC[C@@]3(C)[C@]1(C)C[C@H]2O` (stereo partly drawn): “inactive”; for `NC(=O)[C@H]1CCCCc2c1[nH]c1ccc(Cl)cc21`: “inactive”.
Still for that read-out and setting: next, `C=C1CC[C@@H]2[C@](C)(CO)[C@H](O)CC[C@@]2(C)[C@@H]1C/C=C1/C(=O)OC[C@@H]1O`: “inactive”; `CC(NC(=O)c1ccccc1N)C(=O)O` (stereo not drawn): “inactive”; `CC(C)C(C#N)O[C@@H]1O[C@H](CO[C@@H]2OC[C@](O)(CO)[C@H]2O)[C@@H](O)[C@H](O)[C@H]1O` (stereo partly drawn): “inactive”.
On to `CC1(C)C2CC(OC3OC(COC4OCC(O)(CO)C4O)C(O)C(O)C3O)C1(C)CC2O` (stereo not drawn), for which the Potency result is “inactive”.
On to `C=C1CCC2C(C)(C(=O)O)CCCC2(C)C1CCC1=CCOC1=O` (stereo not drawn), for which the Potency entry is “inactive”.
Still for that read-out and setting: next, `CC(C)(C)c1ccc(C(=O)Nc2cn3cc(-n4ccnc4)ccc3n2)cc1`: “inactive”; `OCC1OC(Oc2cc(O)cc(/C=C/c3ccc(O)cc3)c2)C(O)C(O)C1O` (stereo not drawn): “inactive”; `Cc1cc(Nc2nc(NC(C)c3ncc(F)cn3)ncc2Cl)n[nH]1` (stereo not drawn): “inactive”.
Take `C[C@@H]1O[C@@H](O[C@@H]2[C@@H](O)[C@H](O[C@H]3[C@H](O[C@H]4CC[C@@]5(C)C(CC[C@]6(C)C5CC=C5[C@@H]7CC(C)(C)CC[C@]7(C(=O)O[C@@H]7O[C@H](CO)[C@@H](O)[C@H](O)[C@H]7O[C@@H]7O[C@@H](C)[C@H](O[C@@H]8O[C@@H](C)[C@H](O)[C@@H](O)[C@H]8O)[C@@H](O)[C@H]7O)CC[C@]56C)[C@@]4(C)CO)O[C@H](C(=O)O)[C@@H](O)[C@@H]3O)O[C@H](CO)[C@H]2O)[C@H](O)[C@H](O)[C@H]1O` (stereo partly drawn): the activity change, negative = inhibition was 7.29% [at 11.2 µM].
